PubChem BioAssay (NCI)
This is part of a sample that, as a whole, favours compounds with a hit. Of some 83,000 tested, about 20% had one in any assay.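 Step 1: grow cells in 96-well plates. Step 2: add test compound at a single concentration. Step 3: incubate 48 h. Step 4: record percent growth.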

Experiments:
Assay in all cases: NCI-60 one-dose screen, 48 h (100 = growth as untreated, 0 = no growth, -100 = all killed)
Settings in all cases: 10 µM unless noted; active = growth percent below 10; inactive = the rest
SR leukemia = system: SR leukemia
OVCAR-8 ovarian = system: OVCAR-8 ovarian
OVCAR-5 ovarian = system: OVCAR-5 ovarian
OVCAR-4 ovarian = system: OVCAR-4 ovarian
SK-OV-3 ovarian = system: SK-OV-3 ovarian
IGROV1 ovarian = system: IGROV1 ovarian
OVCAR-3 ovarian = system: OVCAR-3 ovarian
HS 578T breast = system: HS 578T breast
NCI/ADR-RES ovarian = system: NCI/ADR-RES ovarian
T-47D breast = system: T-47D breast
BT-549 breast = system: BT-549 breast
MDA-MB-435 melanoma = system: MDA-MB-435 melanoma
SW-620 colon = system: SW-620 colon
MCF7 breast = system: MCF7 breast
HCT-116 colon = system: HCT-116 colon
HCC-2998 colon = system: HCC-2998 colon
KM12 colon = system: KM12 colon

Measured: growth

CC1(C)OC2OC3C(CN)OC(c4ccccc4)OC3C2O1 (stereo unspecified)
inactive: SR leukemia 96.2% | OVCAR-8 ovarian 103% | OVCAR-5 ovarian 104% | OVCAR-4 ovarian 111% | SK-OV-3 ovarian 104% | IGROV1 ovarian 121% | OVCAR-3 ovarian 105% | HS 578T breast 118% | NCI/ADR-RES ovarian 100% | T-47D breast 92.6% | BT-549 breast 103% | MDA-MB-435 melanoma 110% | SW-620 colon 122% | MCF7 breast 103% | HCT-116 colon 101% | HCC-2998 colon 94.9% | KM12 colon 104%

CCCCOc1nc2ccc(C)cc2cc1/C=C/C(=O)/C=C(O)/C=C/c1cc2cc(C)ccc2nc1OCCCC
inactive: SR leukemia 95.9% | OVCAR-8 ovarian 100% | OVCAR-5 ovarian 102% | OVCAR-4 ovarian 116% | SK-OV-3 ovarian 89.9% | IGROV1 ovarian 109% | OVCAR-3 ovarian 113% | HS 578T breast 100% | NCI/ADR-RES ovarian 96.8% | T-47D breast 89.2% | BT-549 breast 90.8% | MDA-MB-435 melanoma 107% | SW-620 colon 107% | MCF7 breast 100% | HCT-116 colon 87.6% | HCC-2998 colon 108% | KM12 colon 102%

O=C(Cc1ccc([N+](=O)[O-])cc1)Oc1ccccc1
inactive: SR leukemia 96.7% | OVCAR-8 ovarian 107% | OVCAR-5 ovarian 115% | OVCAR-4 ovarian 111% | SK-OV-3 ovarian 110% | IGROV1 ovarian 123% | OVCAR-3 ovarian 119% | HS 578T breast 109% | NCI/ADR-RES ovarian 113% | T-47D breast 109% | BT-549 breast 106% | MDA-MB-435 melanoma 122% | SW-620 colon 114% | MCF7 breast 107% | HCT-116 colon 114% | HCC-2998 colon 106% | KM12 colon 118%

c1ccc(CCn2cccc2)nc1
inactive: SR leukemia 75.2% | OVCAR-8 ovarian 102% | OVCAR-5 ovarian 103% | OVCAR-4 ovarian 113% | SK-OV-3 ovarian 107% | IGROV1 ovarian 121% | OVCAR-3 ovarian 101% | HS 578T breast 120% | NCI/ADR-RES ovarian 105% | T-47D breast 94.7% | BT-549 breast 106% | MDA-MB-435 melanoma 114% | SW-620 colon 117% | MCF7 breast 101% | HCT-116 colon 101% | HCC-2998 colon 96.7% | KM12 colon 103%

CCOC(=O)C1C(=O)C=C(c2ccccc2)CC1c1sc(N(C)Cc2ccccc2)nc1Cl (stereo unspecified)
inactive: SR leukemia 81.4% | OVCAR-8 ovarian 89.2% | OVCAR-5 ovarian 107% | OVCAR-4 ovarian 90.7% | SK-OV-3 ovarian 87.4% | IGROV1 ovarian 110% | OVCAR-3 ovarian 102% | HS 578T breast 76.2% | NCI/ADR-RES ovarian 94.6% | T-47D breast 60.4% | BT-549 breast 96.1% | MDA-MB-435 melanoma 96.2% | SW-620 colon 90.3% | MCF7 breast 79.9% | HCT-116 colon 80.1% | HCC-2998 colon 109% | KM12 colon 90.9%

Cc1c(C(N)=O)sc2ncn(CC(=O)NN=C3CCCCC3)c(=O)c12
inactive: SR leukemia 82.9% | OVCAR-8 ovarian 110% | OVCAR-5 ovarian 104% | OVCAR-4 ovarian 110% | SK-OV-3 ovarian 110% | IGROV1 ovarian 135% | OVCAR-3 ovarian 107% | HS 578T breast 108% | NCI/ADR-RES ovarian 100% | T-47D breast 103% | BT-549 breast 99.4% | MDA-MB-435 melanoma 99% | SW-620 colon 97.4% | MCF7 breast 109% | HCT-116 colon 95.1% | HCC-2998 colon 106% | KM12 colon 115%

CC(C)(CCc1ccccn1)C(=O)CCCc1ccccn1
inactive: SR leukemia 90.9% | OVCAR-8 ovarian 105% | OVCAR-5 ovarian 103% | OVCAR-4 ovarian 111% | SK-OV-3 ovarian 108% | IGROV1 ovarian 108% | OVCAR-3 ovarian 110% | HS 578T breast 111% | NCI/ADR-RES ovarian 106% | T-47D breast 95.2% | BT-549 breast 105% | MDA-MB-435 melanoma 109% | SW-620 colon 106% | MCF7 breast 98.6% | HCT-116 colon 93.9% | HCC-2998 colon 107% | KM12 colon 106%

COc1cccc(NC(=O)OC(C)C)c1
inactive: SR leukemia 92.4% | OVCAR-8 ovarian 106% | OVCAR-5 ovarian 96.4% | OVCAR-4 ovarian 93.1% | SK-OV-3 ovarian 104% | IGROV1 ovarian 99.7% | OVCAR-3 ovarian 121% | HS 578T breast 99% | NCI/ADR-RES ovarian 98.4% | T-47D breast 93.8% | BT-549 breast 103% | MDA-MB-435 melanoma 92.8% | SW-620 colon 96.6% | MCF7 breast 102% | HCT-116 colon 101% | HCC-2998 colon 96.7%

C/C(=N\Nc1ccc([N+](=O)[O-])cn1)c1ccc(N)cc1
inactive: SR leukemia 21.8% | OVCAR-8 ovarian 109% | OVCAR-5 ovarian 98.2% | OVCAR-4 ovarian 100% | SK-OV-3 ovarian 115% | IGROV1 ovarian 93.5% | OVCAR-3 ovarian 101% | HS 578T breast 109% | NCI/ADR-RES ovarian 115% | T-47D breast 103% | BT-549 breast 100% | MDA-MB-435 melanoma 96.5% | SW-620 colon 112% | MCF7 breast 85% | HCT-116 colon 97.8% | HCC-2998 colon 102%
